These results are taken from PubChem BioAssay.

A word on the inhibition: it is the relative decrease from the control value, in per cent.

Unmarked numbers belong to inactive results. Calls of active or inactive are those of the source.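 Rule for the calls: active = inhibition above the hit cutoff set in the earlier primary screen (cut at about 27% in these data); inactive = the rest.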

For the test, the target named is Protein phosphatase methylesterase 1 (Homo sapiens) (UniProt Q9Y570). The test can be described thus: human PME-1 methylesterase inhibition confirmation – biochemical, fluorescence polarization, FP-Rh probe, triplicate (AID 2171).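 Note: 0% = enzyme with DMSO and 100% = wells lacking PME-1.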 The conditions noted are these: recombinant PME-1, FP-Rh probe fluorescence polarization; at 5.9 µM; stronger effect = higher value. (In general: Fluorescence polarisation rises when a labelled molecule tumbles more slowly, as on binding a larger partner.)
Protein phosphatase methylesterase 1 (Homo sapiens), sequence (Q9Y570 whole entry, looked up): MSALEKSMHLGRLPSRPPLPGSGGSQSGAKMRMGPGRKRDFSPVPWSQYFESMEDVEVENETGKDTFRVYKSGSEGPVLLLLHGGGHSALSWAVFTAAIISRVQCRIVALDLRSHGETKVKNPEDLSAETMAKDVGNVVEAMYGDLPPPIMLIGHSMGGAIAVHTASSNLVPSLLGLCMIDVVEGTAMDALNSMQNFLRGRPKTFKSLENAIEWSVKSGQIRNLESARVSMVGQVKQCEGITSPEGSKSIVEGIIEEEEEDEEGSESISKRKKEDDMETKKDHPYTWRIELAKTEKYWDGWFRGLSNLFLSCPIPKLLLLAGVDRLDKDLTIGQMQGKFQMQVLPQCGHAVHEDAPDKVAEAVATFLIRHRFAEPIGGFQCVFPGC
`Nc1cc(Cl)nc(N/N=C/c2c(O)ccc3ccccc23)n1`: the inhibition is 21.6%.

Turning to `Cc1nc2ccccc2nc1N/N=C/c1ccc(O)cc1O`, the inhibition was 36.4% (active).

`CCc1cc(/C(Cc2ccc3ccccc3n2)=N\O)c(O)cc1O`: the inhibition is 30.8% (active).

Take `Fc1ccc2nc(Nc3nc4cc5c(cc4s3)OCCO5)sc2c1`: the inhibition is 77.5% (active).

With `COc1cc(NC(=O)c2cc3ccccc3cc2O)c(OC)cc1Cl`, the inhibition is 9.45%. With `Cc1cccc(NC(=O)CN2C(=O)S/C(=C\c3ccc(O)c([N+](=O)[O-])c3)C2=O)c1` the figure was 24.7%.

`CCn1c(CSc2n[nH]c(N)n2)nc2cc(C(=O)O)ccc21`: the inhibition was 33.5% (active). With `Cc1cccc2c(N=Nc3ccc(S(=O)(=O)Nc4cccc(Cl)c4)cc3[N+](=O)[O-])c(O)[nH]c12` the figure was -12.3%. The value for `Cc1ccc(S(=O)(=O)c2nnn3c2nc(N2CCOCC2)c2ccccc23)c(C)c1` was 21.9%; that for `O=C(O)c1ccc(N=Nc2c(O)[nH]c3cc(Cl)ccc23)cc1` was 116% (active); that for `Cc1cccc2cc(/C=N/Nc3ccc(C(=O)O)cc3)c(Cl)nc12` was 43.7% (active). With `CCCCn1c(/C=N/Nc2nc3ccccc3[nH]2)nc2ccccc21` the figure was 61.3% (active); with `Cn1c(=O)c(NCCO)c2c3c(cccc31)C(=O)c1ccccc1-2`, 134% (active). As for `COc1ccc(/C=c2\s/c(=C/C(=O)c3ccc(C)cc3)[nH]c2=O)c(OC)c1`, the inhibition was 18.9%. With `Cc1ccc(-c2nc(Nc3ccccc3)n[nH]2)cc1` the figure was 48.5% (active); with `O=C(O)/C(CC(=O)c1ccc(Cl)cc1)=N/Nc1ccc([N+](=O)[O-])cc1[N+](=O)[O-]`, 42.7% (active).
